Sampled rows, rich in hits. Any-hit rate of the full collection: about 12%.
PLK1 PBD inh: inhibitors of human PLK1 polo-box domain binding. P53350. Plk1 PBD binding of FITC phosphopeptide, fluorescence polarization. Potency, µM, without a hit: max response, negative = inhibition, actives largely listed as inhibitors. 2.8% of 360,000 active; also: series mostly up to about 57 µM; % is scaled to controls: 0 for no effect and ±100 for the full control effect; nearly all actives have a fitted effect of over 65% in size
HP1b binding inh: HP1-beta chromodomain-methylated histone interaction inhibition; P83916; AlphaScreen HP1-beta / biotin-H3K9me3 peptide binding; Potency, µM (top dose mostly 114 µM), for the others: at the highest dose activity change, negative = inhibition, usual class: inhibitors; 0.56% of 390,000 active; AID 540317; also: nearly all actives have a fitted effect of over 70% in size
Target sequence (P83916 whole entry, looked up): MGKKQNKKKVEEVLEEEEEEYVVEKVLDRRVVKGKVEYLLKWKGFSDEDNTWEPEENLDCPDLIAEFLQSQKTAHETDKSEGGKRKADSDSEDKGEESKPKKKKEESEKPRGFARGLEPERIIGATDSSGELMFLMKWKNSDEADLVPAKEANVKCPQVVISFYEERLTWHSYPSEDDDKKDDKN
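HP1-beta protein (50 nM final) preincubated 30 min at room temperature with biotinylated H3(1-18)K9me3 peptide (50 nM) in PBS pH 7.4, 0.01% Tween-20, then compound added for 30 min. AlphaScreen streptavidin donor/nickel chelate acceptor beads (10 ug/mL final), 30 min dark, luminescence read.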
G9a inh: inhibitors of human histone lysine methyltransferase G9a | AID 504332 | Potency, µM (titrated, usually from 102 µM), for the others: at the highest dose activity, negative = inhibition, actives largely listed as inhibitors | G9a H3K9 monomethylation, AlphaScreen, 2 h | 8.8% of 350,000 active | Q96KQ7; also: % is scaled to controls: 0 for no effect and ±100 for the full control effect; nearly all actives have a fitted effect of over 75% in size
Target sequence (Q96KQ7 913-1193 limits assumed): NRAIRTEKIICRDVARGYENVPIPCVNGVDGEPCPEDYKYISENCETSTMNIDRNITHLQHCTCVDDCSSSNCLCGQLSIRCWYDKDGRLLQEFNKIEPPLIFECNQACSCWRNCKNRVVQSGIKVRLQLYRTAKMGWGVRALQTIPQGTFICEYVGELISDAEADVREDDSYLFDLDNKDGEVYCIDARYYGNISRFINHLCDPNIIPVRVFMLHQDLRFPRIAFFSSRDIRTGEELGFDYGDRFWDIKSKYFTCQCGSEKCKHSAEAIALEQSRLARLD
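Step 1: enzyme (final 20 nM) with compound, 15 min RT. Step 2: substrate peptide 500 nM and SAM 20 uM, 2 h RT. Step 3: anti-H3K9me1 antibody and AlphaScreen beads, 10 min, then plate read.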
JMJD2A Tudor: blocks the human JMJD2A Tudor domain | Potency, µM (series often up to 114 µM), without a hit: at the top dose activity change, negative = inhibition, actives largely listed as inhibitors | O75164 | AID 504339 | 4.4% of 390,000 active | AlphaScreen JMJD2A-Tudor / H3K4me3 peptide binding; also: % is scaled to controls: 0 for no effect and ±100 for the full control effect; nearly all actives have a fitted effect of over 50% in size
Sfp inh: inhibitors of Bacillus subtilis Sfp phosphopantetheinyl transferase; Q9F4F7; Biochemical Sfp PPTase activity, qHTS; Potency, µM, inactives show largest response in the series, negative = inhibition, hits mostly inhibitors; 3.5% of 310,000 active;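 also: the enzyme is Sfp with the accession as filed and its product quenches rhodamine fluorescence; 0% = enzyme reaction without inhibitor and -100% = no enzyme wells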
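With Hepes-Na pH 7.6 buffer containing 10 mM MgCl2, Sfp (15 nM) modified BHQ-2-YbbR (12.5 uM) using rhodamine-CoA (5 uM). Two reads 30 minutes apart at 525/598 nm yielded each well's rate.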
BAZ2B inh: BAZ2B (human) inhibition; Potency, µM (top dose mostly 114 µM), inactives show top-dose activity change, negative = inhibition, actives largely listed as inhibitors; Q9UIF8; 4.4% of 360,000 active; AlphaScreen BAZ2B-H3K14Ac peptide displacement; also: % is scaled to controls: 0 for no effect and ±100 for the full control effect; nearly all actives have a fitted effect of over 60% in size
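In this displacement format the biotinylated H3(5-23) peptide acetylated at Lys14 serves as ligand at 50 nM, with BAZ2B at 50 nM in PBS pH 7.4 containing 0.01% Tween-20. Donor and acceptor beads are 10 ug/mL final.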
* marks the source's active call; other numbers are inactive results; ? = inconclusive; nt = no result given; ! = not active in a repeat; [ ] = another dose, or the depositor's remark. Calls follow the shape of the dose curve; as a rule, active = well fitted curve in the direction sought with a large enough effect; inconclusive = small, poorly fitted or top-dose-only effect, or another doubt; inactive = no such curve, though single readings can be large; an effect the other way counts as inactive or inconclusive. Potency is read from the fitted curve at half-maximal effect.

SMILES	PLK1 PBD inh	HP1b binding inh	G9a inh	JMJD2A Tudor	Sfp inh	BAZ2B inh
CCCC(CNC(C)=O)(C1=CCCCC1)c1ccccc1 (stereo not drawn)	-12%	nt	nt	nt	nt	nt
COCCNC(=O)C1(C)CCCN(Cc2cc(-c3ccccc3)on2)C1 (stereo not drawn)	2%	nt	nt	nt	nt	nt
CCCc1cc(=O)[nH]c(SCC(=O)C(C)(C)C)n1	-14%	6%	71µM*	-14%	-5%	12%
CC(C)(C)N(Cc1ccccc1)C(=O)COC(=O)CN1C(=O)NC2(CCCC2)C1=O	-4%	10%	-19%	-19%	-3%	1%
COc1cc(CN2CCNC(=O)C2CC(=O)NCCC2=CCCCC2)cc(OC)c1 (stereo not drawn)	-22%	28%	50µM*	-17%	4%	-24%
CC1(C(=O)NS(=O)(=O)c2ccc(Cl)s2)CCN1C(=O)CCc1ccccc1 (stereo not drawn)	-5%	nt	nt	nt	nt	nt
N/C(CS(=O)(=O)c1ccccn1)=N\OC(=O)c1ccccc1Cl	-1%	27%	?	?	-7%	5%
Cc1cc2nc(SCCOC(=O)Nc3ccc(Cl)cc3)nc(C)c2cc1C	-7%	22%	2µM*	-16%	17%	-39%
Cn1cccc1CNC(=S)Nc1ccccc1Cl	-26%	36%	?	-3%	10%	-38%
S=C(NCC1CCCO1)Nc1ccc(Cl)c(Cl)c1 (stereo not drawn)	12µM*	40%	-7%	?	9%	-18%
Oc1ccc2ccccc2c1C=Nc1ccc(N2CCOCC2)cc1	-8%	?	?	50µM*	-26%	40µM*
CC(=O)c1ccc(NC(=O)Cn2cc(S(=O)(=O)Cc3cccc(Cl)c3)c3ccccc32)cc1	nt	28%	18%[59 µM]	0%	nt	1%
Cc1cc(C)c(NC(=O)CS(=O)CC(=O)Nc2ccc(-n3cnnn3)c(C)c2)c(C)c1 (stereo not drawn)	8%	21%	64%	6%	2%	3%
CCCCN1CC(c2nc3ccccc3n2CCCCOc2ccccc2C)CC1=O (stereo not drawn)	nt	34%	?	-12%	nt	-1%
COc1ccc(-c2csc(NC(=O)CCCc3nc4ccccc4c(=O)[nH]3)n2)cc1OC	-6%	-3%	40µM*	-20%	nt	-3%
COc1ccc(OC)c(C2/C(=C(/O)c3ccccc3)C(=O)C(=O)N2Cc2ccco2)c1 (stereo not drawn)	-3%	42%	-4%[59 µM]	-9%	2%	-10%
CCn1c(SCC(=O)c2ccc3c(c2)Cc2ccccc2-3)nnc1-c1ccc(N)cc1	-10%	-17%	24%[0.501 µM]	-16%	79µM*	-9%
Cc1onc(-c2ccccc2)c1C(=O)N1CCN(c2ncccc2C(F)(F)F)CC1	6%	37%	25%	-6%	14%	-11%
COc1ccc(COc2cc(-c3cccc(OC)c3)nc3ccc(N)cc23)cc1	1%	7%	45µM*	?	-11%	?
Cc1ccccc1-n1c(-c2csc(C)c2C)n[nH]c1=S	-13%	22%	1µM*	50µM*	-11%	-9%
Cn1cccc1/C=C1\SC(=S)N(CC(=O)O)C1=O	30%	4%	-20%[59 µM]	-17%	-7%	-34%
COc1ccc2ccccc2c1/C=N/N1C(=O)CSC1=S	-22%	-18%	?	?	?	nt
COc1cc(/C=N/NC(N)=O)cc([N+](=O)[O-])c1O	-9%	-17%	?	-24%	-2%	?
CCOC(=O)c1[nH]c2ccccc2c1NC(=O)c1ccc(OC)c(OC)c1	nt	29%	-5%[59 µM]	-15%	nt	3%
COC(=O)CCCC1=CC2=C(c3ccccc3)C(=O)C(C)(OC(=O)C3CCCC3)C(=O)C2=CN1Cc1ccco1 (stereo not drawn)	0%	-6%	1%[12.7 µM]	?	56µM*!	71µM*
SMILES	PLK1 PBD inh	HP1b binding inh	G9a inh	JMJD2A Tudor	Sfp inh	BAZ2B inh
COc1ccccc1N1CCN(C(=O)CCS(=O)(=O)c2cc(Br)cc3c2N(C(=O)C2CC2)CC3)CC1	nt	22%	-18%[59 µM]	-11%	nt	-1%
CCn1c(=O)c([N+](=O)[O-])c(Cl)c2ccccc21	2.4µM*	46%	-34%	-9%	9%	2%
Cc1ccc(-c2nc(C=Nc3ccccc3)c(O)o2)cc1	7%	22%	-8%	-14%	0%	15%
CCCC(=O)Nc1nnc(-c2ccco2)s1	0%	33%	-6%[12.7 µM]	-12%	32µM*	-14%
COc1ccc(OC)c(C2/C(=C(/O)c3ccc(C)cc3)C(=O)C(=O)N2Cc2ccco2)c1 (stereo not drawn)	2%	23%	?	-2%	3%	-38%
CCc1ccccc1NC1=NCC(=O)N1Cc1ccc2c(c1)OCO2	30µM*	2%	-25%[59 µM]	-34%[11.4 µM]	4%	-4%
O=C(CSc1nnc(-c2cccs2)n1Cc1ccco1)Nc1ccc2c(c1)OCO2	-3%	16%	-41%[12.7 µM]	-32%	?	?
O=S(=O)(c1cccc(-c2n[nH]c(=S)o2)c1)N1CCOCC1	27µM*	-22%	14µM*	?	25µM*	-13%
NC(=O)COc1c(-c2ccco2)oc2ccccc2c1=O	-8%	9%	-50%	-14%	89µM*	-6%
FC(F)(F)c1ccccc1Cc1c(-c2cccc(Br)c2)nc2ccc(Br)cn12	-3%	nt	nt	nt	nt	nt
CC(C)(C)c1ccc(OCCCNCc2ccccc2)cc1	3%	?	10µM*	3.5µM*	-43%	?
CCCc1sc(N2CCCC(C(N)=O)C2)nc1-c1ccccc1 (stereo not drawn)	24µM*	?	-94%	28µM*	7%	?
COc1cccc(C(=O)N2CCN(C(=O)c3cccc4ccccc34)CC2)c1OC	-2%	16%	-12%[59 µM]	6%	15%	nt
Cc1nnc(NC(=O)c2nc(S(=O)(=O)Cc3ccccc3C)ncc2Cl)s1	?	33%	?	?	?	56µM*
COc1ccc(CN2CCN(c3ccccc3OC)CC2)cc1OC	-9%	?	nt	22µM*	-22%	50µM*
COc1nc(NC2OC(CO)C(O)C(O)C2O)c(N)c(=O)[nH]1 (stereo not drawn)	-15%	36%	nt	-2%	nt	nt
CC(=O)N=c1c(C#N)cc2c(=O)n3ccccc3nc2n1CCCOC(C)C	-26%	69%	nt	-13%	89µM*	-3%
Nc1ccc(Oc2cc(N)cc(Oc3ccccc3)c2)cc1	-6%	?	?	?	8%	50µM*

Screening results as filed in PubChem.
